# Unmarked numbers belong to inactive results.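 The calls were made as follows: active = fitted curve rises past 20% activation at a concentration no higher than the top valid tested dose; inactive = activity opposite to the expected signal increase, and the rest.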
# Assay: Rlm1 cell wall stress reporter activators, dose response, S. cerevisiae reporter strain, C. neoformans project, dry powder (AID 743130)
# Settings: S. cerevisiae Rlm1-lacZ reporter, luminescence, 4 h, stronger effect = higher value
compound,measurement,setting,value
Cc1ccc(OCCn2c(=S)[nH]c3ccccc32)c(C(C)C)c1,maximal activation,at 0.135 µM,2.35%
same,maximal activation,at 0.26 µM,3.69%
